# Screening data as filed in PubChem BioAssay.
# NIH3T3 tox: cytotoxic compounds in NIH 3T3 cells; 94,000 compounds, 4.3% hits; NIH 3T3 viability, CellTiter-Glo ATP luminescence, 48-72 h; Potency, µM (series often up to 96.7 µM), for the others: at the highest dose activity change, negative = cytotoxicity, hits mostly inhibitors; also: nearly all actives have a fitted effect of over 55% in size
#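 ATP-dependent luminescence (CellTiter-Glo) served as the viability signal for NIH 3T3 cells treated with compound for 48 or 72 hr at 37 °C.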
# HEK cytotox: kills HEK 293 cells; HEK 293 viability, ATP luminescence (CellTiter-Glo), 48-72 h; Potency, µM (top dose mostly 115 µM), for the others: at the top dose activity change, negative = cytotoxicity, most hits filed as inhibitors; 94,000 compounds, 6.6% hits; AID 1345083; also: nearly all actives have a fitted effect of over 60% in size
#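 Pintool-delivered compounds were incubated with HEK 293 cells (250 cells/well) at 37 degree Celsius for 48 or 72 hr. ATP-dependent luminescence (CellTiter-Glo) then reported remaining viable cells.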
# hNpr1 antagonist: antagonists of human natriuretic peptide receptor Npr1; HEK293 hNpr1 GloSensor cGMP, ANP-stimulated luminescence; AID 1347048; P16066; 76,000 compounds, 1.6% hits; Potency, µM (titrated, usually from 46.3 µM), for the others: top-dose activity change, negative = inhibition, most hits filed as inhibitors; calls by dose curve; also: nearly all actives have a fitted effect of over 60% in size
# Target sequence (P16066 whole entry, looked up): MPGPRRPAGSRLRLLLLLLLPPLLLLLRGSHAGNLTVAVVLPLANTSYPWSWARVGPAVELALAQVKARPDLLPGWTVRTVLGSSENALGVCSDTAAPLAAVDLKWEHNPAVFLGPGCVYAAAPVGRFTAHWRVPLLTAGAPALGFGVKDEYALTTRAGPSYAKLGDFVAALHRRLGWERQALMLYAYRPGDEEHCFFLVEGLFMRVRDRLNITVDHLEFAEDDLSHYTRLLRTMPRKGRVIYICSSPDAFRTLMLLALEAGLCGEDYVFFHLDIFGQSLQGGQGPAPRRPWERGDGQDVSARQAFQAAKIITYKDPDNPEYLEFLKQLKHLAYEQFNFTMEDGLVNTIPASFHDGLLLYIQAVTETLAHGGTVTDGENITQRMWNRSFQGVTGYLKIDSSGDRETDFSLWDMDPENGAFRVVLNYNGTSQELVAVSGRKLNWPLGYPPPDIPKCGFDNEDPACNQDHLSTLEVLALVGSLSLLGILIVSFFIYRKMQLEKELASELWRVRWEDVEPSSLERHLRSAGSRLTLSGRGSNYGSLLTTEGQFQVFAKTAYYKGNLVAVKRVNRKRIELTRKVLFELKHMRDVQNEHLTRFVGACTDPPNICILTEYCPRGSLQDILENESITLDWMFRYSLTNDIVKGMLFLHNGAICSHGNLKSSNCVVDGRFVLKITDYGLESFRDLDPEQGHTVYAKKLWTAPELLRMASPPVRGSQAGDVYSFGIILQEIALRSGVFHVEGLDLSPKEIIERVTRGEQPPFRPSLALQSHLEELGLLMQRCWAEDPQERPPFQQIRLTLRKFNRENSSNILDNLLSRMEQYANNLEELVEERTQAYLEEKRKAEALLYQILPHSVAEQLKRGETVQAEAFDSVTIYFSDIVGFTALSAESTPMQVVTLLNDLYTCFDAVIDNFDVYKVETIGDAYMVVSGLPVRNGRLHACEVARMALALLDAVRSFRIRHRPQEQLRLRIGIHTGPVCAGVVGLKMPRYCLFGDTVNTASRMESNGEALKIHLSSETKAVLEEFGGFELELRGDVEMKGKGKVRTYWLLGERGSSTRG
#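 HEK293 cells stably expressing human Npr1 and cGMP GloSensor pGS-40F, loaded 2 h with 2% GloSensor reagent, given compound 30 min at room temperature. Luminescence read before and 20 min after 0.1 nM hNppA.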
# Luciferase inh: inhibitors of firefly (Photinus pyralis) luciferase; purified P. pyralis luciferase, luminescence, biochemical; Potency, µM (doses to about 115 µM), hits mostly inhibitors; P08659; AID 1347043; 76,000 compounds, 2.5% hits; also: nearly all actives have a fitted effect of over 65% in size
#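 Purified 10nM P. pyralis luciferase with 10uM D-luciferin and 10uM ATP in 50mM Tris acetate pH 7.5, 10mM Mg acetate, 0.01% Tween-20, 0.05% BSA. qHTS titration; luminescence read by CCD imager.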
# Starred values were filed as active, the others as inactive; i = inactive; ? = inconclusive; . = not tested or not shown; [ ] = another dose, or the depositor's remark. The list is not random: actives were taken first. Their share in the collection is about 11%. Unless noted, calls follow the shape of the dose curve; as a rule, active = well fitted curve in the direction sought with a large enough effect; inconclusive = small, poorly fitted or top-dose-only effect, or another doubt; inactive = no such curve, though single readings can be large; an effect the other way counts as inactive or inconclusive. % is scaled to controls: 0 for no effect and ±100 for the full control effect; potency is read from the fitted curve at half-maximal effect.
SMILES,NIH3T3 tox,HEK cytotox,hNpr1 antagonist,Luciferase inh
Cc1cc(C)cc(-c2ccc(CN3CCCC(N[S+](C)(=O)[O-])C3)cc2)c1 (stereo not drawn),?,40µM*,.,.
COc1ccc(CN2Cc3[nH]cnc3C[C@H]2c2nc(-c3ccc(C(F)(F)F)cc3)no2)cc1,?,?,-24%,40µM*
COC(=O)[C@@H]1Cc2c([nH]c3ccccc23)[C@H]2C[C@@H](NCCc3cnc[nH]3)C[C@@H](c3ccccc3F)N21,28µM*,25µM*,-14%,i
Cc1nc(-c2cccc(Cl)c2)n(CC(=O)Nc2ccc(C(F)(F)F)cc2)c(=O)c1CCO,16µM*,32µM*,-22%,i
COc1cccc(S(=O)(=O)NCC2Cn3cccc3C(=O)N2C)c1 (stereo not drawn),-16%,-8%,1%,i
Cc1ccc(-c2ccccc2CN2CCN(C(=O)Nc3ccccc3)CC2)cc1Cl,?,32µM*,.,.
CC(C)Cc1cc(C[C@@H]2C[C@H](NC(=O)c3ccco3)C2(C)C)no1,?,71µM*,-17%[70.6 µM],i
CC(=O)NC1(C)CCN(Cc2ccccc2-c2ccccc2Oc2ccccc2)C1 (stereo not drawn),79µM*,?,-18%[70.6 µM],i
Cc1ccc(C(=O)N(CC(C)C)CC2CN(C(=O)Nc3cccc(Cl)c3)CCO2)cc1 (stereo not drawn),?,40µM*,-13%,i
Cc1nnc(N2CCC(CO)(CN3CCCC3)CC2)c2ccccc12,-1%,-22%,-1%,i
O=C(NCc1ccccc1)C1CC(c2ccccc2)CN(C(=O)c2ccccc2F)C1 (stereo not drawn),?,?,-3%,i
Cc1ccc([S+](=O)([O-])NC2CCN(c3ccc4nnc(C)n4n3)CC2)cc1,-27%,?,.,.
Cc1noc(C)c1C(=O)N1Cc2ccccc2CC2(CCN(CC3CCNCC3)CC2)C1,4%,0%,.,.
Cc1ccccc1C(=O)N1CCCC(C(=O)N2CCC(N3CCCC3=O)CC2)C1 (stereo not drawn),1%,-3%,.,.
COc1ccccc1-c1cnc2n[nH]c(-c3ccc(F)cc3C)c2n1,?,?,?,i
COCc1ncc2c(n1)CCCN(CC(=O)Nc1ccccc1)C2=O,-2%,0%,2%,i
Cc1nn2c(c1-c1cccc3cn[nH]c13)N(C(=O)COc1ccccc1C(N)=O)CCC2,25µM*,i,-20%[70.6 µM],i
CC(C)C[C@@H]1N[C@H](C(=O)N2CCC(O)(c3ccccc3)CC2)Cc2cn(C)c3cccc1c23,32µM*,?,-1%,i
CCOC(=O)[C@H]1C[C@]2(CCCCN(CCOC)C2=O)N(C(=O)Cc2cccs2)[C@H]1c1ccco1,?,79µM*,.,.
O=C(C1CCCCCC1)N1CCC(n2cc(C3CCCCC3)nn2)CC1,?,89µM*,?,i
O=[S+]([O-])(c1ccc(C(F)(F)F)cc1)N1CCC2(CC1)CC(c1cccc(C(F)(F)F)c1)=NO2,-15%,?,.,.
Cn1cc(-c2cc(C3=CCOCC3)c3cncn3c2)cn1,?,5%[230 µM],-2%[70.6 µM],i
O=C(c1cc(CN2CCC(Cc3ccccc3)CC2)on1)N1CCN2CCCC2C1 (stereo not drawn),-20%,?,8%,i
Fc1ccc(CN2CC[C@H](c3nc4cc(Cl)ccc4o3)C2)cc1F,?,89µM*,-28%[70.6 µM],i
C1CC(N2CCC(c3nc(C4CCOC4)no3)CC2)CCO1 (stereo not drawn),2%,0%,3%,i
SMILES,NIH3T3 tox,HEK cytotox,hNpr1 antagonist,Luciferase inh
O[C@H]1[C@H](NCc2ccc(-c3ccccc3)cc2)[C@H]2CO[C@H](O2)[C@@H]1Oc1ccccc1,112µM*,89µM*,-20%[70.6 µM],i
Fc1ccc2nc([C@H]3CCN(Cc4cccs4)C3)[nH]c2c1,?,71µM*,?,40µM*
COCC(=O)NC[C@@H]1C=C(C)[C@H](Cc2nc3ccc(F)cc3[nH]2)C[C@H]1C(C)C,50µM*,?,-15%[70.6 µM],i
O=C(c1ccc2n[nH]nc2c1)N1CCC2(CC1)Nc1ccccc1NC2=O,-13%,-29%,5%,i
Cc1ccc(-c2cccc(CN3CCCC(NC(=O)c4c(C)noc4C)C3)c2)cc1Cl (stereo not drawn),?,22µM*,.,.
CC(C)CNC(=O)C1c2ccccc2C(=O)N(Cc2ccco2)C12CCCC2 (stereo not drawn),-23%,?,-17%,i
O=C(Nc1ccccc1F)N1CC2CCC(C1)N2Cc1cccc(-c2cccnc2)c1,-23%,?,.,.
CC(=O)Nc1ccc(CN2CCC3(CC2)CC(c2cccc(C(F)(F)F)c2)=NO3)cc1,35µM*,40µM*,-7%,i
CC1=C[C@@H](CN(C)CCc2ccccn2)[C@H](C(C)C)C[C@H]1Cc1nnc(-c2ccccc2)o1,?,?,-19%,i
Cn1cc(C(=O)N2CCOc3c(O)cc(-c4csc5ccccc45)cc3C2)cn1,?,25µM*,-17%,i
COc1ccc(-c2cc(N3CCCN(C(=O)c4ccc(C)s4)CC3)n[nH]2)cc1,?,40µM*,0%,?
CN(C)c1ccc(C(=O)NC2CCN(c3cc(-c4ccc(F)cc4)[nH]n3)C2)cc1 (stereo not drawn),?,?,-19%,i
O=C1COc2ccc(-c3ccncc3)nc2CN1Cc1ccc(C(F)(F)F)cc1,?,79µM*,-7%[70.6 µM],i
N#Cc1ccc(S(=O)(=O)N[C@H](Cc2ccccc2)C(=O)N2CCOCCNC(=O)CC2)cc1,-27%,-14%,-2%,i
COc1ccc(CN[C@@H]2CCC[C@@H](C(=O)N(C)Cc3cccnc3)CC(=O)N(C)C2)cc1,1%,-27%,5%,i
COc1ccc(NC(=O)c2cc(-c3ccc[nH]3)n[nH]2)c(OC)c1,-25%,?,-17%,20µM*
C[C@H](O)c1c(-c2ccc(Cl)cc2)noc1C(=O)NC1CC1,?,112µM*,-8%[70.6 µM],i
CN(c1ccccc1)c1ccc2c(n1)CN(Cc1ccc(F)cc1)C(=O)CO2,89µM*,?,?,50µM*
CCN1c2cc(C(=O)Nc3ccc(C)c(C)c3)ccc2C(=O)N2CCCCC21 (stereo not drawn),28µM*,28µM*,-10%,i
Cc1ccc(C2Cn3nnc(-c4nc(-c5cccnc5)no4)c3CO2)c(C)c1 (stereo not drawn),16µM*,?,-6%,i
CC1(C)[C@H](Cc2cc(CCO)on2)C[C@@H]1NCc1cccnc1,-28%[174 µM],-11%[172 µM],-1%[70.6 µM],i
O=C(NC1CCCCC1)O[C@@H]1CO[C@H]2[C@@H]1OC[C@@H]2n1nnnc1Sc1ncccn1,-8%[174 µM],-11%[172 µM],6%[70.6 µM],i
CCC(=O)N1CCc2c(C(=O)NCc3cccnc3)cccc21,i,-2%,-3%,i
Cc1ccc(SCCNC(=O)C2CCC(=O)N(C3CCCC3)C2)cc1 (stereo not drawn),-21%,?,-2%,i
CC(C)Cn1c(CN2CCSCC2)cnc1S(=O)(=O)Cc1ccccc1,-40%,?,-3%,i
Cc1cc(NC(=O)c2ccc3c(c2)N(C)C2CCCCN2C3=O)ccc1F (stereo not drawn),?,?,-24%,22µM*
